Measurements published in PubChem BioAssay AID1345085 (National Center for Advancing Translational Sciences (NCATS), 2018).
Records with an inconclusive call do not appear. The source made the active and inactive calls. Calls follow the shape of the dose curve; as a rule, active = well fitted cell-killing curve with a large enough effect; inconclusive = small, poorly fitted or top-dose-only effect, or effect the other way; inactive = no such curve, though single readings can be large or run the other way.

system: PA-1; assay: Confirmatory qHTS for gynecologic anti-cancer compounds from libraries of approved drugs and bioactive compounds; conditions: gynecologic cancer cell panel viability, ATPlite luminescence, 48 h; series mostly up to 57.6 µM; also: nearly all actives have a fitted effect of over 55% in size
How it was run: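 Cells (1,000/well) plated 16 h, then exposed 48 h at 37 °C to 11 concentrations (1:3) from 57.5 uM to 0.977 nM. Viability by ATPlite luminescence after 15 min; IC50 derived, with HEK 293T used for selectivity index.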
Potency is read from the fitted curve at half-maximal effect.

| Compound | Potency |
| --- | --- |
| CN(NC(=O)CC(=O)NN(C)C(=S)c1ccccc1)C(=S)c1ccccc1 | 0.0544 µM (active) |
| Cc1cnc(Nc2ccc(CN3CCOCC3)cc2)nc1Nc1cccc(S(=O)(=O)NC(C)(C)C)c1 | 2.17 µM (active) |
| COc1cc2c(Nc3ccc(NC(=O)c4ccccc4)cc3)ncnc2cc1OCCCN1CCOCC1 | 34.3 µM (active) |
| COc1cc(N2CCC(N)CC2)ccc1Nc1ncc(Cl)c(-c2c[nH]c3ccccc23)n1 | 19.3 µM (active) |
| COc1cc2c(cc1-c1c(C)noc1C)ncc1[nH]c(=O)n(C(C)c3ccccn3)c12 (stereo not drawn) | 2.17 µM (active) |
| CCS(=O)(=O)N1CCN(c2ccc(Nc3ncc(C(N)=O)c(NC4CC4)n3)cc2)CC1 | 3.85 µM (active) |
| c1cc(N[C@@H]2CCNC2)nc(-c2cnc3ccc(-c4cn[nH]c4)cn23)c1 | 1.72 µM (active) |
| CC1=C(/C=C/C(C)=C/C=C/C(C)=C/C(=O)Nc2ccc(O)cc2)C(C)(C)CCC1 | 4.85 µM (active) |
| O=C(Nc1cccnc1)N1CCC(Cc2cccc(Oc3ccc(C(F)(F)F)cn3)c2)CC1 | 6.85 µM (active) |
| O=C(c1ccc(F)c(F)c1Nc1ccc(I)cc1F)N1CC(O)([C@@H]2CCCCN2)C1 | 15.3 µM (active) |
| Cn1c(=O)c(F)c(Nc2ccc(I)cc2F)c2c(=O)n(CC(O)CO)cnc21 (stereo not drawn) | 2.17 µM (active) |
| COCCOc1nc(-c2ccc(Cl)c(Cl)c2)n(-c2ccc(NC(=O)CCl)cc2)n1 | 8.63 µM (active) |
| COc1cc(C(=O)N2CCC(N3CCN(C)CC3)CC2)ccc1Nc1ncc2c(n1)N(C)c1ccccc1C(=O)N2C | 9.68 µM (active) |
